What follows are sequences tested against T1, ETS1 (UniProt P14921) (assay: ETS1 binding intensity (PBM fluorescence), ETS1 alone (arbitrary fluorescence units); higher = stronger binding). Conditions: ETS1 concentration 1 nM; RUNX1 concentration 0 nM.
T1 sequence: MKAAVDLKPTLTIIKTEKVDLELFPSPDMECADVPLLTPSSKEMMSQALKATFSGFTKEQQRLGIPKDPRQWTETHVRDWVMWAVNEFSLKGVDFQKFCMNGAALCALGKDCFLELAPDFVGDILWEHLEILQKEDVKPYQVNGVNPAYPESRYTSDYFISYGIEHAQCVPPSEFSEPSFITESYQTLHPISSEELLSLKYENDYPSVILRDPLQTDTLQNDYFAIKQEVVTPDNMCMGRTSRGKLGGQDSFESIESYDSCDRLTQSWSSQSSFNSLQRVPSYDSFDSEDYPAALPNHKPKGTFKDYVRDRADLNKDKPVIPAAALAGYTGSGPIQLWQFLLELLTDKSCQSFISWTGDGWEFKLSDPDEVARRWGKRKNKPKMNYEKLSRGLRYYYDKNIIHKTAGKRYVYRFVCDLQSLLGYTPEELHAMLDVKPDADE

| Sequence | ETS1 binding intensity |
| --- | --- |
| CCACTCCAGGAAACTCCTCCAGGTGAGCCCACAACT | 500 |
| CTCAGCGGAAGAGCGGGCCTCTGGGCCGCAGTGACC | 478 |
| GCTACGGGTTCCCCGGATGGAGCCGCAGTCCGGCCG | 858 |
| GGTGCCTGGGGAGGATGTGGGCTGACTGGGAGGGGT | 870 |
| CTGTTCTCATCCGCCCGCTCTGAGTCACCCACACCT | 465 |
| ACACCTCAGGAAGTGGCAGAGACCACAACAAGTCAG | 701 |
| TGATGCAGGAAGGGGTGGAGTCACCACAGGAGGTAG | 827 |
| TCTCTTCTCCCCATCCGCCCGAGACCACAGCCACTC | 509 |
| CAACCCGGAAGCACTAACGGAGAAACCGCAACTCGG | 729 |
| GCAGGACTCCAGGAAGCCCGCGCAGCCGCAAAAAGC | 597 |
| CCCGCCGGAAGGACGCGTCTGCGTCTCTGCGGCGAG | 680 |
| GAAAAAAATGAGCTTCCTTTAACCACAACTGTATTA | 508 |
| GCTGTCCATTTCCGAGATGTTAATGCGGGATCTTGC | 408 |
| CAACAAGAGGAAATCAGAAACACTGAAGCCACAGCT | 420 |
| GTGGGGCAGGATGTGCTTGCCTGGCTGCGGTTGGAC | 2170 |
| GAACCCAGGTCTGCTTCCTGTGGCCACCATCTGTGC | 761 |
| GACGGGATGTAGGTTTTCAGCCGTGGCCACAGGAGA | 496 |
| AGTACAAAGGGGAAATGTCTCTTGGTGGTTGATAAG | 628 |
| GCTTACGTCACGTCCGGCGCCTGCGGCCCACCCCTC | 592 |
| GCTAAAGGAAGCTCTGTACAGCTGTGGTAAGGTGGC | 552 |

| Sequence | ETS1 binding intensity |
| --- | --- |
| GCAGTCAGAAGGTGCGGATGCGGTAAGGTATGCGCT | 1130 |
| GTCTTACTTCCTGTCCCCGCCCACCGCGACTGTCTT | 2560 |
| GAGGAACCCAAAGTAGGATGTGGTTTTGCAATTGGA | 757 |
| GAAGCTCCCCAAACAGGATGTGGTTAGGGAGAGGGG | 8040 |
| CAAGAGAAAGGAAGTGGAAGCTCTTGTGGTCTGGAA | 1460 |
| ACACCCCAGGAAGTGGCAGAGACCACAACAAGTCAG | 704 |
| TCACCCTCTCACTTCCTGCGGGTCCCAGGCTCAGGC | 896 |
| AGAGCAACAGGATGCAAATAACCACAAGCAAGAATA | 920 |
| CACCCATAGCACCCCGGAAACCACCTCCACCACCTG | 1890 |
| AAGTTGATTTCCGGGTAGTCTGTGGTTTCCTAATCA | 1040 |
| TCTCTATGGTTTCCGTTGGGTGTGTGGTTTTTTTGT | 579 |
| TGGCTGGGCAGGAAGGCCTGTGGCTTACGGTTCCTG | 551 |
| AACATTACGGAAGTTTCTCTACCCATGCGGTGTCTC | 521 |
| GTCCTCCAGGAAGCCCGCGCTAACCACCGTGCCTTT | 420 |
| CTCGGAGCGGAACTACTAGGGTGGTTTCTCCTGAGG | 464 |
| GGAGCAGGAAGCGTCGCCGGGGGGCCCACAAGGGTA | 528 |
| CAGAGGCCCGGCCTCTTCCGCCACAACTCCGGCCCG | 492 |
| CCTGTCTGCTTCCGCCCGGCTTCGGCCCACAGTCAA | 511 |
| CAGGAGCAGTGTAGAGGAAGTGGTTTCCATCACGGA | 2630 |

— the supplement of paper PMC10681739
